PubChem BioAssay AID696 (Sanford-Burnham Center for Chemical Genomics, 2007)
About 1,200 (1.2%) of roughly 96,000 compounds were called active. For the sample, actives were picked, then their nearest neighbours and some compounds at random. A number with no mark means an inactive call. Cut-off read from the data, not from the text of the source: active = activation fold above about 2; inactive = the rest.

Each compound was assayed against Alkaline phosphatase, placental type (Homo sapiens) (UniProt P05187) (assay: activation of human placental alkaline phosphatase – biochemical, luminescence, HTS (AID 696)). Settings: purified PLAP enzyme, luminescent substrate read-out; at 20 µM; hits give high values.
Chain of Alkaline phosphatase, placental type (Homo sapiens) (P05187 whole entry, looked up): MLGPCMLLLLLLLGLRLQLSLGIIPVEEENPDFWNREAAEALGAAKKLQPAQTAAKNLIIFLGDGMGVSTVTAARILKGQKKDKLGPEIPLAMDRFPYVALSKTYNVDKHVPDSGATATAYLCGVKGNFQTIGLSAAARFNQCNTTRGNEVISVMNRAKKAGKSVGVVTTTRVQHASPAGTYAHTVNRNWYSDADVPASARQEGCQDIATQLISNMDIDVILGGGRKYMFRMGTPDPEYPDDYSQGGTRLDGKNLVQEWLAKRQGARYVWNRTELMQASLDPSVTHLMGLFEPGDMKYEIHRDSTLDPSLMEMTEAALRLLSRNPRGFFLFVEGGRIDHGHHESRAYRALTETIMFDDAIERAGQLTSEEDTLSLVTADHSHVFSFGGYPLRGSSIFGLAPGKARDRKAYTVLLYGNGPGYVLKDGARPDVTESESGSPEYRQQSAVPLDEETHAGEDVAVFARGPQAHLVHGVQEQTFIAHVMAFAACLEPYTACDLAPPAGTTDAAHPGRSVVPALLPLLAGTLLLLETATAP

SMILES	activation fold
CCCCC(=O)N/N=C(\C)CC(=O)Nc1cc(Cl)ccc1OC	0.9
Cc1[nH]n(-c2cccc(Cl)c2)c(=O)c1/C=N/n1c(C)nc2ccccc2c1=O	2.1 (active)
Nc1nc(SCCOc2ccccc2)n[nH]1	2 (active)
Cc1nn(C)cc1/C=C1\CCC/C(=C\c2cn(C)nc2C)C1=O	1.8
COc1ccc(C)cc1S(=O)(=O)NCCc1ccccc1	0.8
Oc1c(C(c2ccccn2)N2CCOCC2)ccc2cccnc12 (centres undefined)	2.2 (active)
O=C(CN1C(=O)COc2ccccc21)NCCN1CCc2ccccc2C1	1.3
CC(Oc1ccc(F)cc1F)C(=O)/C=C/N(C)C (centres undefined)	1.2
C/C(=N\NC(=O)Cc1ccc(Cl)cc1)c1ccccn1	1.8
c1ccc2c(C[n+]3csc4ccccc43)cccc2c1	1.1
COc1ccc(C(=O)NC(=S)NNC(=O)CCc2ccccc2)cc1	1
Clc1ccc(-c2nnc(-c3ccccc3)nc2N2CCSCC2)cc1	1.4
CC1(C)CC(=O)C2=C(C1)N=C1SCCC(=O)N1C2c1ccc(C(F)(F)F)cc1 (centres undefined)	1.2
Cc1cccc(N(CC(=O)N=Nc2c(O)[nH]c3ccccc23)S(C)(=O)=O)c1C	1.9
CCN1CCC(=NNC(=O)c2ccc(C)c([N+](=O)[O-])c2)CC1	1.3
O=P(O)(CP(=O)(c1ccccc1)c1ccccc1)c1ccccc1O	1
COc1ccc(Cl)cc1NC(=O)c1oc(C)nc1C	1.4
Cc1ccc(S(=O)(=O)NCCSC(C)(C)C)cc1	0.9
CCOc1ccc(C(CCc2ccccc2)NC(=O)c2ccc(OC)c(OC)c2)cc1OCC (centres undefined)	2.2 (active)
O=C(c1cccnc1NCc1ccccc1)N1CCOCC1	0.9
O=C(COc1ccccc1)Nc1nonc1NC(=O)COc1ccccc1	0.9
Cc1ccc(-n2nc(N)c3c(=O)oc(N(C)C)nc32)cc1	1.1

SMILES	activation fold
N#Cc1cc([N+](=O)[O-])ccc1Oc1cccc(/C=N/NC(=O)c2ccc(Cl)cc2)c1	1.1
Cc1ccc(S(=O)(=O)C(C#N)c2nc3ccccc3nc2N2CCCC2)cc1C (centres undefined)	1.4
Cc1nn(C)cc1C(=O)NNC(=S)Nc1ccc(Cl)cc1	2.2 (active)
CC1CC(C)CN(C/C=C/c2ccccc2[N+](=O)[O-])C1 (centres undefined)	1.2
CC1CC(c2ccccc2)n2nc(NC(=O)c3cccs3)nc2N1 (centres undefined)	2.1 (active)
COc1ccc(CCNc2ncnc3nc[nH]c23)cc1OC	1.8
CCOC(=O)c1c(NC(=O)CCCN2CCOCC2)sc2c1CC(C)(C)OC2	1.5
O=c1c2ccccc2nc(CSc2nnnn2-c2ccccc2)n1-c1ccccc1	0.9
CCN(CC)C(=O)CSC1c2ccccc2C(=O)N1c1ccccc1 (centres undefined)	1.1
Cc1ccc(C(c2sc3nc(C)nn3c2O)N2CCN(c3ccc(F)cc3)CC2)cc1 (centres undefined)	1.7
C=CCN(C(=O)Cn1ncc2c1-c1cc(C)ccc1OC2)c1ccccc1	1.2
CONC(=O)c1cc(OCC(F)(F)F)ccc1OCC(F)(F)F	1
CCOC(=O)c1nn(-c2cccc(C)c2)cc1C(=O)c1ccccc1	1.8
COC(=O)CSc1snnc1-c1ccc(Cl)c(Cl)c1	1
CC(C)(C)N1CC(c2nc3ccccc3n2Cc2ccc(F)cc2)CC1=O (centres undefined)	1.1
O=C(CN1C(=O)C2C3C=CC(C3)C2C1=O)NCCc1ccccc1Cl (centres undefined)	0.9
Cc1cc(C(=O)NCCCc2ccccc2)no1	0.9
CC(C)NC(=O)NC(=O)COC(=O)c1ccc(NC(=O)CC#N)cc1	1.4
CN(Cc1nc2ccccc2c(=O)[nH]1)Cc1cc(=O)oc2ccc3ccccc3c12	1.6
O=S(=O)(NC1CCCCC1)c1ccc(F)c2ccccc12	0.7
CCOc1ccccc1NC(=O)Nc1cc(OC)ccc1OC	0.8
CC1=NN(C(=O)Cc2ccc(C)cc2)C(O)(c2cccnc2)C1 (centres undefined)	2.4 (active)

SMILES	activation fold
O=C(Nc1ccccc1)c1cccnc1Nc1ccccc1	0.8
Cc1cccc(C)c1NC(=O)CSc1nnc(-c2ccccc2)n1Cc1ccc2c(c1)OCO2	1.4
Cc1nnc(NC(=O)CCCOc2ccccc2)s1	1
Cc1occc1C(=O)NNC(=S)NCC(C)C	2.3 (active)
COc1ccccc1CCNC(=O)c1cnccn1	1.2
CSc1nc(-c2ccco2)nn1C(=O)CCc1ccccc1	1.1
O=C1c2ccccc2C(=O)N1CC1c2ccccc2CCN1S(=O)(=O)c1ccccc1 (centres undefined)	1.2
Cc1cc(C)nc(SC(C)C(=O)N/N=C/c2cccs2)n1 (centres undefined)	0.9
CCC(C)(C)c1ccc(Oc2ccc(NC(=O)COC(=O)C3=COCCO3)cc2)cc1	2.9 (active)
COc1c(F)c(F)c(C(=O)O)c(Nc2ccccc2C)c1F	1
COc1ccc(Cl)cc1C(=O)NCc1cn(C)nc1C	1.1
C1=C(CCNc2ncnc3c2cnn3-c2ccccc2)CCCC1	0.7
Cc1cccc(N2C(=O)SC(N(CC(=O)O)c3cccc(C)c3)C2=O)c1 (centres undefined)	2.2 (active)
CCN(CC)S(=O)(=O)c1ccc2nc(CSc3nnnn3-c3ccc(O)cc3)[nH]c2c1	2.7 (active)
O=C(NCc1ccco1)c1ccc(Cn2c(=O)c3sccc3n(Cc3ccc(F)cc3)c2=O)cc1	1.3
CN(C)S(=O)(=O)c1ccc(NC(=O)COC(=O)c2n[nH]c3ccccc23)cc1	1
COc1ccc(C(=O)NCCc2ccc(S(N)(=O)=O)cc2)cc1OC	1
Nc1nc(SCc2ccccc2Cl)n[nH]1	1.5
CCOC(=O)C1=C(CNC2CCCCC2)NC(=O)NC1c1cc(C)ccc1C (centres undefined)	1.1
CC(NC(=O)c1ccco1)C(=O)Nc1nc(-c2ccccn2)cs1 (centres undefined)	2.4 (active)
